# Laboratory results: PubChem BioAssay (NCATS)
# Inconclusive results are not listed. Calls of active or inactive are those of the source. Unless noted, the call rests on the fitted dose curve; in most records, active means well fitted curve in the direction sought with a large enough effect; inconclusive means small, poorly fitted or top-dose-only effect, or another doubt; inactive means no such curve, though single readings can be large; an effect the other way counts as inactive or inconclusive.
# Assays:
# [1] = target: Cytochrome P450 2C9 (Homo sapiens) (UniProt P11712); test: qHTS for inhibitors of CYP2C9 against the NCATS DSHEA and TCM libraries (AID 1919973); conditions: recombinant CYP2C9 enzyme activity, luminescence; series mostly up to 34.1 µM; further: potency means the concentration at half of the fitted maximal effect
# In short: (§1)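 Luminescent P450-Glo format: compounds preincubated 15 min with enzyme and luciferin substrate, reaction run 30-45 min after NADPH regeneration solution. Intraplate controls: ketoconazole for CYP3A4 and CYP2C19, sulfaphenazole for CYP2C9.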
# [2] = target: Cytochrome P450 2C19 (Homo sapiens) (UniProt P33261); test: qHTS for inhibitors of CYP2C19 against the NCATS DSHEA and TCM libraries (AID 1919974); conditions: CYP2C19 enzyme inhibition, luminescence qHTS;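 further: luminescence from luciferin released by CYP2C19 oxidation of a pro-luciferin substrate; potency means the concentration at half of the fitted maximal effect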
# In short: as §1
# [3] = KB-3-1 P-gp reporter qHTS against the NCATS DSHEA and TCM libraries (AID 1919975); conditions: KB-3-1 parental cells, CellTiter-Glo luminescence viability, 72 h; series mostly up to 26.1 µM; further: 0% is about no effect
# In short: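 Cell viability qHTS: 500 KB-3-1 cells/well, substances in titration, ~72 h, 37C; luminescent CellTiter-Glo read.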
# [4] = target: Cytochrome P450 1A2 (Homo sapiens) (UniProt P05177); test: qHTS for inhibitors of CYPIA2 against the NCATS DSHEA and TCM libraries (AID 1919976); conditions: recombinant CYP1A2 enzyme activity, luminescence; further: potency means the concentration at half of the fitted maximal effect
# In short: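 Human CYP1A2 with pro-luciferin substrate (typically 100 mM KPO4), 15 min preincubation with compound, then 1x NADPH regeneration for 30-45 min at room temperature in the dark. Luciferin quantified by luciferase luminescence; furafylline intraplate control.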
# [5] = qHTS Counterscreen for compound interference against the NCATS DSHEA and TCM libraries (AID 1919978); conditions: firefly luciferase detection reagent interference, luminescence;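 further: compounds preincubated with 1 µM D-luciferin or buffer before detection reagent; % of control where 0% means no effect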
# In short: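 Interference check: test samples were incubated with D-luciferin (final 1 uM) or buffer only for 15 min, room temperature, in a qHTS titration up to 39.8 uM, then developed with detection reagent and read by luminescence.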
# [6] = Dual reporter qHTS for agonist of Pregnane X Receptor (hPXR) against the NCATS DSHEA and TCM libraries: Fluorescence readout (AID 1920058); conditions: PXR dual reporter cells; series mostly up to 40 µM; further: 0% is about no effect
# In short: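 hPXR-Luc HepG2 cells, 2000/well in charcoal-stripped serum, attached 5 h, dosed for ~24 h at 37 °C. Fluorescence read is CellTiter-Fluor viability (Ex/Em 405/540 nm); rifampicin positive, tetraoctyl ammonium bromide (92 µM) cytotoxicity controls.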
# [7] = target: Nuclear receptor subfamily 1 group I member 2 (Homo sapiens) (UniProt O75469); test: Dual reporter qHTS for agonist of Pregnane X Receptor (hPXR) against the NCATS DSHEA and TCM libraries: Luminescence readout (AID 1920059); conditions: hPXR dual reporter cells, luciferase luminescence agonist; series mostly up to 40 µM; further: 0% is about no effect
# In short: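 hPXR-Luc HepG2 cells, 2000/well in 5% charcoal-stripped FBS medium, attached 5 h, then exposed 24 h at 37C to compounds. Viability by CellTiter-Fluor, then luciferase luminescence with ONE-Glo.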
# [8] = Dual reporter qHTS for antagonist of Pregnane X Receptor (hPXR) against the NCATS DSHEA and TCM libraries: Fluorescence Readout (AID 1920061); conditions: PXR dual reporter cells, antagonist mode; series mostly up to 40 µM; further: 0% is about no effect
# In short: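 hPXR-Luc HepG2 cells exposed 24 h at 37 C to compounds with 2 uM rifampicin in antagonist mode; luciferase luminescence measured by ONE-Glo, with CellTiter-Fluor viability read beforehand.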
# [9] = target: Cytochrome P450 2D6 (Homo sapiens) (UniProt P10635); test: Cytochrome P450 family 2 subfamily D member 6 (CYP2D6) small molecule antagonists: luciferase biochemical (cell-free) qHTS assay (AID 1645840; active means well fitted curve in the direction sought with a large enough effect in the repeat runs; an effect the other way counts as inactive or inconclusive; further: on the % scale 0 is the no-effect control and ±100 the full control effect; nearly all actives have a fitted effect of over 55% in size); conditions: P450-Glo CYP2D6 enzyme, luciferin luminescence, 1 h; series mostly up to 57.4 µM
# In short: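 P450-Glo luminescent screen: recombinant CYP2D6 enzyme–proluciferin substrate mix preincubated with compound 10 min at room temperature, then NADPH regeneration added for 1 h at room temperature. Detection reagent added for 20 min; luciferin light read as relative luminescence units.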
# [10] = Primary qHTS for inhibitors of nuclear receptor binding SET domain protein 2 (NSD2) in an isogenic RCH-ACV NSD2 p.E1099K mutant (9B) (AID 1645876); conditions: RCH-ACV (leukaemia line) NSD2 E1099K (9B) viability, CellTiter-Glo, 72 h; series mostly up to 44.9 µM; further: potency means the concentration at half of the fitted maximal effect; nearly all actives have a fitted effect of over 70% in size
# [11] = target: Catechol O-methyltransferase (Homo sapiens) (UniProt P21964); test: Confirmatory Screen for Target Class Profiling of Small Molecule Inhibitors of Methyltransferases (AID 1745852; calls by dose curve; further: potency means the concentration at half of the fitted maximal effect); conditions: MTase-Glo luminescence, SAH detection, recombinant enzyme; measured here: COMT max response; stronger effect = lower value
# [12] = target: Guanidinoacetate N-methyltransferase (Homo sapiens) (UniProt Q14353); test: as above; conditions: MTase-Glo luminescence, SAH detection, recombinant enzyme; activity change, negative = inhibition: at 57.3 µM (top of the series)
# [13] = target: Nicotinamide N-methyltransferase (Homo sapiens) (UniProt P40261); test: as above; conditions: MTase-Glo luminescence, SAH detection, recombinant enzyme; measured here: NNMT max response; stronger effect = lower value
# [14] = target: Phenylethanolamine N-methyltransferase (Homo sapiens) (UniProt P11086); test: as above; conditions: MTase-Glo luminescence, SAH detection, recombinant enzyme; measured here: PNMT max response; stronger effect = lower value
# [15] = target: Phospholipid hydroperoxide glutathione peroxidase GPX4 (Homo sapiens) (UniProt P36969); test: Primary qHTS Assay for Inhibitors of Recombinant Selenoprotein Glutathione Peroxidase 4 (GPX4) (AID 1845192); conditions: recombinant GPX4, GR-coupled NADPH fluorescence, 15 min; series mostly up to 50 µM; further: on the % scale 0 is the no-effect control and ±100 the full control effect; nearly all actives have a fitted effect of over 65% in size
# In short: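 GR-coupled assay: recombinant GPX4 preincubated 30 min with compound at room temperature; final 200 nM GPX4, 1 mM GSH, 0.5 mM cumene hydroperoxide, 0.5 mM NADPH, 100 nM GR, 0.01% BSA, pH 7.5 Tris. NADPH fluorescence (340/450 nm) read at 0 and 15 min.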
# [16] = target: DNA dC->dU-editing enzyme APOBEC-3G (Homo sapiens) (UniProt Q9HC16); test: qHTS for inhibitors of Vif-A3G interactions: Validation (AID 588379); conditions: Vif-A3G protein interaction assay; series mostly up to 46.1 µM; further: 0% is about no effect
# In short: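 HeLa cells stably expressing Vif and A3G-eYFP, 700 cells/well, incubated overnight at 37 deg C, then exposed to compound overnight at 37 deg C. Inhibition of Vif-mediated degradation read as increased yellow fluorescence (Ex 488/Em 500-530) by laser-scanning cytometry.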
# [17] = target: Cytochrome P450 3A4 (Homo sapiens) (UniProt P08684); test: qHTS Assay for Inhibitors and Substrates of Cytochrome P450 3A4 (AID 884); conditions: recombinant CYP3A4, Luciferin-PPXE luminescence; series mostly up to 57.1 µM; further: potency means the concentration at half of the fitted maximal effect; nearly all actives have a fitted effect of over 50% in size
# In short: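 20 nM human CYP3A4 with 25 uM Luciferin-PPXE (at KM) in 200 mM KPO4, preincubated 10 min with compound; NADPH regeneration started a 60 min RT reaction. Luciferin detected by luminescence, normalized to 57 uM ketoconazole as full inhibition.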
# Sequence of DNA dC->dU-editing enzyme APOBEC-3G (Homo sapiens) (Q9HC16 whole entry, looked up): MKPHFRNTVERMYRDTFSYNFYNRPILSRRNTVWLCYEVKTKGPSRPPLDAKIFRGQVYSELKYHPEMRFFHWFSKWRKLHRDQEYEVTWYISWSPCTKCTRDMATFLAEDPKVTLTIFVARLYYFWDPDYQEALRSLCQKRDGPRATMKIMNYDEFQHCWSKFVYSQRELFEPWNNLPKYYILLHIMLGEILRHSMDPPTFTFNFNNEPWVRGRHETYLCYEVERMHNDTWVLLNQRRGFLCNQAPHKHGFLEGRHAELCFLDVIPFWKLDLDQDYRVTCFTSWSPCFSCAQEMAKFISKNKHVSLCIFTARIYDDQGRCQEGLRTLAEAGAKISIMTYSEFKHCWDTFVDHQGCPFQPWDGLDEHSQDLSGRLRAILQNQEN
# Sequence of Phospholipid hydroperoxide glutathione peroxidase GPX4 (Homo sapiens) (P36969 whole entry, looked up): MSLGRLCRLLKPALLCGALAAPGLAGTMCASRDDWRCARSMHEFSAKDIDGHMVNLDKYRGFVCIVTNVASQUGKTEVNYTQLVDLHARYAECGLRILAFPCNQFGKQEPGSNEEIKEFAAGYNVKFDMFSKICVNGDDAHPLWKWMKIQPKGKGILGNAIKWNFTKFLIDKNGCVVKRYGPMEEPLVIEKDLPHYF
# Sequence of Nicotinamide N-methyltransferase (Homo sapiens) (P40261 whole entry, looked up): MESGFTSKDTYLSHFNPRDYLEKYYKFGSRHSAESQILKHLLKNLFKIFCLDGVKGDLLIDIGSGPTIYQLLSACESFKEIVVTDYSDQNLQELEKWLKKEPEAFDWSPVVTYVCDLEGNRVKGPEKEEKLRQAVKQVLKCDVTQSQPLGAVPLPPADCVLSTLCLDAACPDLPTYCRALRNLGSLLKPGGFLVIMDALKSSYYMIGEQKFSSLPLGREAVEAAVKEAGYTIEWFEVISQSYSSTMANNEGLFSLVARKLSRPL
# Sequence of Cytochrome P450 1A2 (Homo sapiens) (P05177 whole entry, looked up): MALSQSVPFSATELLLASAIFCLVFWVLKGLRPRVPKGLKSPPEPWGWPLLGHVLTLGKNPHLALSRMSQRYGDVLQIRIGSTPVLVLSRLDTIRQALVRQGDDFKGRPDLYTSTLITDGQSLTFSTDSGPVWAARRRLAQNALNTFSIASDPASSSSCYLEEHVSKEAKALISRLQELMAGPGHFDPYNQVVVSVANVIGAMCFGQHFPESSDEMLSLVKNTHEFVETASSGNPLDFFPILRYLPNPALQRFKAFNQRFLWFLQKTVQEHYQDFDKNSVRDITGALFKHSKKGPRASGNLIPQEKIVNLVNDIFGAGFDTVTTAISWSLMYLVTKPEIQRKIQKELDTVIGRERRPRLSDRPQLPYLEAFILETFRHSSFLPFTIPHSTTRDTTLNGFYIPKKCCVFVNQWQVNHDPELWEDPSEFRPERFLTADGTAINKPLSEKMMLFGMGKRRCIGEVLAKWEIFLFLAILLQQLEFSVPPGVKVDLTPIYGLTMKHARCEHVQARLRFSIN
# Sequence of Phenylethanolamine N-methyltransferase (Homo sapiens) (P11086 whole entry, looked up): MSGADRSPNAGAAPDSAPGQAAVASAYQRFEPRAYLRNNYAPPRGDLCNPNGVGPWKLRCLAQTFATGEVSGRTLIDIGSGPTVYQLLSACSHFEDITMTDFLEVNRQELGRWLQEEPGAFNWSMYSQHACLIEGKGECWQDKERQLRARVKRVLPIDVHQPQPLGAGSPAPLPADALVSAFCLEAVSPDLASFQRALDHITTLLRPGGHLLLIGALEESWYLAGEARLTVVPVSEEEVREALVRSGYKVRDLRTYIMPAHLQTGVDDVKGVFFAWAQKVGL
# Sequence of Cytochrome P450 2D6 (Homo sapiens) (P10635 whole entry, looked up): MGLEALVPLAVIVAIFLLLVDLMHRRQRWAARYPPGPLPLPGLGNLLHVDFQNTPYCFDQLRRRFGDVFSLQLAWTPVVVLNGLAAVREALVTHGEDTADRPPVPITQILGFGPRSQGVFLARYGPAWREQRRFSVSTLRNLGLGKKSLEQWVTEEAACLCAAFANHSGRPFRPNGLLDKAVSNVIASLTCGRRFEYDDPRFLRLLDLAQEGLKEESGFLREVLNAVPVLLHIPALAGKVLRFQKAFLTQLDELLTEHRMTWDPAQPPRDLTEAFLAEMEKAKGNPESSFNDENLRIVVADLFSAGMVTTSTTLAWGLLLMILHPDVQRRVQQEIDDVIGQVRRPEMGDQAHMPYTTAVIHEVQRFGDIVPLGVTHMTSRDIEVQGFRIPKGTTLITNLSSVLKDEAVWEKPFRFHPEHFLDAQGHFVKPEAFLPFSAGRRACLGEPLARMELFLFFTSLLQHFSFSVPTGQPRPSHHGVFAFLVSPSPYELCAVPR
# Sequence of Nuclear receptor subfamily 1 group I member 2 (Homo sapiens) (O75469 whole entry, looked up): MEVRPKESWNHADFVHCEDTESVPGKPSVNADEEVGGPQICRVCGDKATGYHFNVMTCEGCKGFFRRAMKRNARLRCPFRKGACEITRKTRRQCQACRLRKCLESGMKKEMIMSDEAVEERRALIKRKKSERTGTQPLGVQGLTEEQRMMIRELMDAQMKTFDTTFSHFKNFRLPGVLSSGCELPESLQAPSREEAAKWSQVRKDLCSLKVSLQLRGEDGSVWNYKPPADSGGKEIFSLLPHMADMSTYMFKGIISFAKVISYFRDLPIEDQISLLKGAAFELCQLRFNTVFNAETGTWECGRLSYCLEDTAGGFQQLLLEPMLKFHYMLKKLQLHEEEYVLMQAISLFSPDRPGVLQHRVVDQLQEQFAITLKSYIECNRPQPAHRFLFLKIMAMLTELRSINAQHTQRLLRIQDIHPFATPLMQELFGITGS
# Sequence of Cytochrome P450 3A4 (Homo sapiens) (P08684 whole entry, looked up): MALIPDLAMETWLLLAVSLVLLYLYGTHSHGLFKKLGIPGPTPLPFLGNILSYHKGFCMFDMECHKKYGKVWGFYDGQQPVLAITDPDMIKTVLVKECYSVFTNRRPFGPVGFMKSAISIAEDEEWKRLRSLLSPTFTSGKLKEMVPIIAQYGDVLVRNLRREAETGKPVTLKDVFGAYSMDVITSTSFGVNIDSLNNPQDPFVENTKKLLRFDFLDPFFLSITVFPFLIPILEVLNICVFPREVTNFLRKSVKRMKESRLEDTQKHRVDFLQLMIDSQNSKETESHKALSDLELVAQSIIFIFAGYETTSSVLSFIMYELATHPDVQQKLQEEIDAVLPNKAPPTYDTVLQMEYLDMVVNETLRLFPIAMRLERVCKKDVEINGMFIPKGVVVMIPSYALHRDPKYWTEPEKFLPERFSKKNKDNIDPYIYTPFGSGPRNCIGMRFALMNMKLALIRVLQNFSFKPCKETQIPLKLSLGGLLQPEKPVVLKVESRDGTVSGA
# Sequence of Catechol O-methyltransferase (Homo sapiens) (P21964 whole entry, looked up): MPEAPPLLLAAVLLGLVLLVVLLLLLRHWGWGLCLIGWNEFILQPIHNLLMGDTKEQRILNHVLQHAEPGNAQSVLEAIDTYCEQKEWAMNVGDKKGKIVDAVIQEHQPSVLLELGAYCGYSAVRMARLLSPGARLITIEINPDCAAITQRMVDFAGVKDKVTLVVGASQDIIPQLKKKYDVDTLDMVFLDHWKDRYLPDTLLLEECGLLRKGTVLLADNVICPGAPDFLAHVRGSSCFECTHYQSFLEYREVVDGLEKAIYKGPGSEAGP
# Sequence of Cytochrome P450 2C9 (Homo sapiens) (P11712 whole entry, looked up): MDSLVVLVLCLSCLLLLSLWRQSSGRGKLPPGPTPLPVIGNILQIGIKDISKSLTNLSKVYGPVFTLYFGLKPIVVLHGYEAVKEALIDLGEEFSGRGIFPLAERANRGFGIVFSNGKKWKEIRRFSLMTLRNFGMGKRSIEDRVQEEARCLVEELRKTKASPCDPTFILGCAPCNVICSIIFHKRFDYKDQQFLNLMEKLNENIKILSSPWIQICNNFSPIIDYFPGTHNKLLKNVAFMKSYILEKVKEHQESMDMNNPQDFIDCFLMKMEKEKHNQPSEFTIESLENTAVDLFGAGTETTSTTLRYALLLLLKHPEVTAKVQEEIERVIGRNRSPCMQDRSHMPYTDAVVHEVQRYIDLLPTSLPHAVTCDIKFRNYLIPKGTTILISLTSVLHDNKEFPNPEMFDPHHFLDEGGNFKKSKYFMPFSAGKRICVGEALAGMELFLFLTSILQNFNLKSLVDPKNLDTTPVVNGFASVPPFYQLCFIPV
# Sequence of Cytochrome P450 2C19 (Homo sapiens) (P33261 whole entry, looked up): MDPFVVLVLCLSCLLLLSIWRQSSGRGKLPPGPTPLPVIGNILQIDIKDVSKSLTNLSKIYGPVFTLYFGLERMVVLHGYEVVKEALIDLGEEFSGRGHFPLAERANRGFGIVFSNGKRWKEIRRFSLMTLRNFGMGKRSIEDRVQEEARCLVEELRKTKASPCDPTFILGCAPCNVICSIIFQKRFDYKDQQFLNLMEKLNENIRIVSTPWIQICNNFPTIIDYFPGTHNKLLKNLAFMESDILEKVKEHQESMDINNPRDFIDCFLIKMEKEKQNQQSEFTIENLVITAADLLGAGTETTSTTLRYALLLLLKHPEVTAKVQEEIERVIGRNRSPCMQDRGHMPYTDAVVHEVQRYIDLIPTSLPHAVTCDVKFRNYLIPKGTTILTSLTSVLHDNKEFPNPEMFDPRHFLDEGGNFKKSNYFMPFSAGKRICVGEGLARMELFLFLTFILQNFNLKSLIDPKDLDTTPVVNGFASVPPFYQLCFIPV
smiles,measurement,setting,value
O=C(OC[C@H]1O[C@@H](OC(=O)c2cc(O)c(O)c(O)c2)[C@H](OC(=O)c2cc(O)c(O)c(O)c2)[C@@H](OC(=O)c2cc(O)c(O)c(O)c2)[C@@H]1OC(=O)c1cc(O)c(O)c(O)c1)c1cc(O)c(O)c(O)c1,Potency,[1],6.31 µM (active)
same,Potency,[2],3.98 µM (active)
same,outcome,[3],inactive
same,Potency,[4],3.55 µM (active)
same,max response,[5],0.413% (inactive)
same,outcome,[6],inactive
same,outcome,[7],inactive
same,outcome,[8],inactive
COc1cc(C(=O)O)ccc1NC(=O)[C@@H]1N[C@@H](CC(C)(C)C)[C@](C#N)(c2ccc(Cl)cc2F)[C@H]1c1cccc(Cl)c1F,Potency,[9],inactive
same,Potency,[10],0.209 µM (active)
same,activity,[11],-3.62%
same,Potency,[12],34.1 µM (active)
same,activity,[13],-47.6%
same,activity,[14],-14.4%
CN(C)c1cc(NC(=O)CNC(C)(C)C)c(O)c2c1C[C@H]1C[C@H]3[C@H](N(C)C)C(=O)C(C(N)=O)=C(O)[C@]3(O)C(=O)C1=C2O,Potency,[15],inactive
O=C1CC(c2ccc(O)cc2)Oc2cc(O)cc(O)c21 (configuration not stated),outcome,[16],inactive
O=C1CC(c2ccc(O)cc2)Oc2ccccc21 (configuration not stated),Potency,[17],25.1 µM (active)
